According to PubChem BioAssay (NCI):
This is part of a sample that, as a whole, favours compounds with a hit. Of some 79,000 tested, about 15% had one in any assay. Active and inactive are the calls of the source. Cut-off read from the data, not from the text of the source: active = growth inhibition above about 70%; inactive = the rest.

Experiment: NCI Yeast Anticancer Drug Screen. Data for the mec2-1 strain (AID 157)
Settings: S. cerevisiae mec2-1 strain, at 50.0 µM, active compounds read high
Outline: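 Test agents were screened against the mec2-1 yeast strain, with defined DNA repair or cell cycle alteration. Growth was scored as inhibition against vehicle-only controls.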

SMILES | growth inhibition
CCCCN1CCNCC1 | -1.95% (inactive)
O=[N+]([O-])c1ccc2nc3c(nc2c1)-c1cccc2cccc-3c12 | -15.9% (inactive)
CCCOC(=O)C(=O)C(C#N)c1ccccc1 (stereo unspecified) | -0.35% (inactive)
CC(=O)Nc1ccc(/C=C/C(=O)c2ccc(Cl)cc2)cc1 | -4.65% (inactive)
O=C(CN1CCOCC1)Nc1cccc(C(F)(F)F)c1 | -31.4% (inactive)
Cc1ccccc1Nc1n[nH]c(=S)s1 | 17.8% (inactive)
CCOC(=O)NC(C)(C)CN(C(=O)OCC)C(C)(C)CO | -26.2% (inactive)
COc1cc(C2N(c3ccccc3)CCN2c2ccccc2)cc(OC)c1OC | 62.9% (inactive)
CC(C)c1nc(-c2ccccc2)c(-c2ccccc2)[nH]1 | 13.1% (inactive)
COc1ccc(-c2cc(=O)c3c(O)cccc3o2)cc1 | -37.1% (inactive)
COc1ccc(/C(C#N)=C2C=C(Cl)/C(=N/O)C=C/2Cl)cc1 | -7.45% (inactive)
C[N+]12OC3CC1C1OC1C2C3 (stereo unspecified) | -9.4% (inactive)
Cc1ccc(-c2nc3cc(Cl)ccc3c(=O)o2)cc1 | -11.3% (inactive)
COc1cccc(N2C(=O)CSC2=S)c1 | 7.95% (inactive)
COc1cccc(CNc2ccc(SC)cc2)c1OC | 12.9% (inactive)
ClCCCC1(CCCCl)OCCO1 | -25.1% (inactive)
CCOC(=O)c1sc(N)c(C(=O)OCC)c1C | -46.8% (inactive)
O=C1NC(C2CC3C=CC2C3)Nc2ccccc21 (stereo unspecified) | 0.8% (inactive)
CCN(CC)c1cc(C(C)(C)C)cc(C(C)(C)C)c1 | -21.5% (inactive)

Experiment: NCI Yeast Anticancer Drug Screen. Data for the mlh1 rad18 strain (AID 175)
Settings: S. cerevisiae mlh1 rad18 strain growth inhibition; at 50.0 µM; active compounds read high
Outline: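 In this whole-cell yeast screen, a strain with altered DNA damage repair is challenged with compound, and its growth is measured against matched vehicle-treated controls.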

SMILES | growth inhibition
COc1ccc2ccccc2c1/C=N/N1CCCCC1 | 1.05% (inactive)
O=c1oc(-c2ccccc2)nc2cc(Cl)ccc12 | 1.35% (inactive)
COc1cc(/C=C2\CN(C)C(=O)C2=O)ccc1O | -12.2% (inactive)
CCOC(=O)CC(=O)c1ccc(C)cc1 | 9.75% (inactive)
Cc1ccccc1CC1c2[nH]c3ccccc3c2CCN1C (stereo unspecified) | -22.4% (inactive)
NC(=O)c1ccccc1OCC(O)CO (stereo unspecified) | 26.1% (inactive)
CCOC(=O)CCc1ccc(O)c(O)c1 | 15.6% (inactive)
CC(CN1CCCC1)C(O)(Cc1ccccc1)c1ccccc1 (stereo unspecified) | -4.15% (inactive)
Cc1cccc(C2NC(=O)c3ccccc3N2)c1 (stereo unspecified) | 10.5% (inactive)
O=[N+]([O-])c1cccc(S(=O)(=O)OCCOc2ccccc2)c1 | 17.6% (inactive)
CCOC(=O)c1c(N)sc2c1CCN(Cc1ccccc1)C2 | 21.9% (inactive)
CS(=O)(=O)c1ccc(NN)c([N+](=O)[O-])c1 (tested in a mixture with another compound) | -39.1% (inactive)
Cc1ccc(CNc2cccc([N+](=O)[O-])c2)cc1 | 1.8% (inactive)
Cc1cccc(NNC(=S)Nc2ccccc2)c1 | 5.05% (inactive)
ClCCOC(OCCCl)OCCCl | 4.85% (inactive)
N#C/C(=C1C=C/C(=N/O)C(Br)=C/1)c1ccccc1 | 22% (inactive)
O=C1c2ccccc2C(=O)N1/N=C/c1ccc2c(c1)OCO2 | 18.4% (inactive)
COc1ccc(-c2coc3ccc4ccccc4c3c2=O)cc1OC | 7.25% (inactive)
CCCCN1CCNCC1 | -2.55% (inactive)

SMILES | growth inhibition
O=[N+]([O-])c1ccc2nc3c(nc2c1)-c1cccc2cccc-3c12 | 12.3% (inactive)
CCCOC(=O)C(=O)C(C#N)c1ccccc1 (stereo unspecified) | 16.9% (inactive)
CC(=O)Nc1ccc(/C=C/C(=O)c2ccc(Cl)cc2)cc1 | 2.75% (inactive)
O=C(CN1CCOCC1)Nc1cccc(C(F)(F)F)c1 | -35.4% (inactive)
Cc1ccccc1Nc1n[nH]c(=S)s1 | 33% (inactive)
CCOC(=O)NC(C)(C)CN(C(=O)OCC)C(C)(C)CO | 8.05% (inactive)
COc1cc(C2N(c3ccccc3)CCN2c2ccccc2)cc(OC)c1OC | 43.1% (inactive)
CC(C)c1nc(-c2ccccc2)c(-c2ccccc2)[nH]1 | 54.7% (inactive)
COc1ccc(-c2cc(=O)c3c(O)cccc3o2)cc1 | -1.35% (inactive)
COc1ccc(/C(C#N)=C2C=C(Cl)/C(=N/O)C=C/2Cl)cc1 | -19.2% (inactive)
C[N+]12OC3CC1C1OC1C2C3 (stereo unspecified) | 25.4% (inactive)
Cc1ccc(-c2nc3cc(Cl)ccc3c(=O)o2)cc1 | 6.3% (inactive)
COc1cccc(N2C(=O)CSC2=S)c1 | 46.8% (inactive)
COc1cccc(CNc2ccc(SC)cc2)c1OC | 18.9% (inactive)
ClCCCC1(CCCCl)OCCO1 | -2.2% (inactive)
CCOC(=O)c1sc(N)c(C(=O)OCC)c1C | -20.1% (inactive)
O=C1NC(C2CC3C=CC2C3)Nc2ccccc21 (stereo unspecified) | 2.7% (inactive)
CCN(CC)c1cc(C(C)(C)C)cc(C(C)(C)C)c1 | -11.1% (inactive)
